Screening results deposited in PubChem by University of Kansas High Throughput Screening Laboratory.
Pf apPOL inh = Pf-apPOL inhibitors, biochemical, fluorescence | Plasmodium falciparum apicoplast DNA polymerase (apPOL) | Recombinant Pf-apPOL, molecular beacon fluorescence, 1.5 h | inhibition, % at 10 µM | 0.25% of 210,000 active | AID 1794808, 2022
mHTT-CaM PPI inh = mutant huntingtin-calmodulin interaction inhibitors – biochemical, AlphaScreen, primary screen. P42858. AlphaScreen His-mHTT/GST-CaM binding, luminescence. inhibition, % at 15 µM. 3.6% of 190,000 active. AID 1671202, 2021;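 also: 0% = both proteins with DMSO and 100% = one protein alone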
* hit, by the source's call; . = no result given; ! = not confirmed by another sample. The list is not random: actives were taken first. Their share in the collection is about 3.6%. Rule as the data show it: active = inhibition above about 50%; inactive = the rest.

SMILES	Pf apPOL inh	mHTT-CaM PPI inh
CCOCc1ccc(O)c2ncccc12	-4	100*
Cc1ccc(N2CC(C(=O)NCc3ccccc3)CC2=O)cc1 (stereo not drawn)	-6	-8
COc1cc(-c2nc(-c3cccs3)c(-c3cccs3)[nH]2)ccc1O	0	97*
Cc1ccc(N2C=C(C#N)S(=O)(=O)c3ccc(F)cc32)c(C)c1	0	-4
COc1ccc(C=C2Oc3c(ccc4c3CN(Cc3ccccn3)CO4)C2=O)c(OC)c1OC	-4	-6
CCNC(=O)C1CC(c2ccc(F)c(C)c2)CN(C(C)=O)C1 (stereo not drawn)	-4	-4
CC[C@H]1c2[nH]c3ccc(C(C)C)cc3c2[C@@H]2CCN3C(=O)CCC[C@H]1[C@H]23	-9	71*
COc1ccc(N2C(=O)/C(=C/c3ccccc3)N=C2c2ccccc2)cc1	-2	-40
OC[C@@H]1[C@@H](c2ccc(F)cc2)C(c2ccccc2)=NN1c1ccccc1	-4	89*
C=CCc1ccccc1OCC(O)CN1CCN(c2ccc(OC)cc2)CC1 (stereo not drawn)	0	54*!
O=c1c2c(nc3cc[nH]n13)CCN(S(=O)(=O)c1ccc(Cl)s1)C2	0	-6
COc1ccc(C2CC(c3ccc(C)cc3C)=NN2C(=O)CN2CCOCC2)cc1 (stereo not drawn)	-6	63*
COc1ccc(C(O)CN2CCN(c3cc(C)ccc3C)CC2)cc1OC (stereo not drawn)	4	3
O=C(Nc1ccc([N+](=O)[O-])cc1Br)c1ccco1	2	5
CCn1c(-c2ccccc2)csc1=Nc1ccc(S(=O)(=O)O)cc1	-3	17
COc1cc(-c2c(C#N)c(N)nc(SC)c2C#N)cc(OC)c1OC	0	-2
COc1cc(CN2CCCCCC2)cc([N+](=O)[O-])c1O	-5	0
CC1SC2(C(=O)Nc3ccccc32)N(c2ccc(F)cc2)C1=O (stereo not drawn)	2	1
Cc1nc(-c2ccccc2)sc1C(=O)N1CCC(C(C)C(=O)NC2CCCC2)CC1 (stereo not drawn)	-1	100*
Cc1ccccc1NC(=O)c1ccc(C(=O)Nc2ccccc2C)cc1	61*	-5
O=C1CC(C(=O)N2CCc3ccccc3C2)CN1CCc1c[nH]c2ccc(Cl)cc12 (stereo not drawn)	3	65*
Cc1ccc(CCNC(=O)c2c[nH]n3c(=O)c(Cc4ccccc4F)c(C)nc23)cc1	-15	31
CN1CCN(c2cc(-c3nc(-c4ccccc4)no3)c3ccccc3n2)CC1	-6	1
O=C(Nc1ccc(N2CCCN(C(=O)C3CC3)CC2)cc1)c1ccc(Cl)s1	4	-2
COc1ccccc1CNS(=O)(=O)c1ccc(F)c(C(=O)Nc2ccc(Cl)cc2F)c1	-4	-4
SMILES	Pf apPOL inh	mHTT-CaM PPI inh
CCN1c2cc(Cl)ccc2C(=O)NC12CCN(C(=O)Nc1ccc(OC)cc1)CC2	-8	23
FC(F)(F)c1ccccc1NN=Cc1c(Br)sc2ccc(Cl)cc12	-5	.
COc1ccc(C2C=C(c3cccc(Br)c3)Nc3ncnn32)c(OC)c1 (stereo not drawn)	-8	45
COC(=O)c1ccccc1NC(=O)c1nc(-c2cccc(F)c2)n2c1CCCCC2	1	3
COc1ccc(NC(=O)Cn2c(=O)n(-c3cccc(OC)c3)c(=O)c3sccc32)cc1	-2	0
N#Cc1ccc(NC(=O)c2sc3ccccc3c2Cl)cc1	-8	.
Cc1ccsc1C(=O)N1CCCCC1c1nncn1CC1CC1 (stereo not drawn)	-1	-6
COc1ccc(Oc2ccc(C(F)(F)F)cc2NC(=O)c2ccc(OC)cc2)cc1	21	.
C=CCNC(=O)CN(c1ccc([N+](=O)[O-])cc1)S(=O)(=O)c1ccccc1	-11	-1
CC1=NN(c2ccc(Cl)c(Cl)c2)C(=O)/C1=C/c1ccc(-c2ccc3c(c2)C(=O)OC3)o1	-9	38
CC1CC(=O)N(c2ccc(N3CCN(c4cccc(Cl)c4)CC3)c([N+](=O)[O-])c2)C1=O (stereo not drawn)	-14	46
CCOC(=O)Cc1csc(NC(=O)c2csc(-n3cccc3)n2)n1	16	-16
Cc1cccc(-n2cnc3cc(C(=O)N4CCc5ccccc54)ccc32)c1	28	67*
O=C(Nc1cccn2c(C3CCC3)nnc12)c1ccccn1	-8	61*
COc1ccc2cc(C(N)=O)c(=Nc3ccccc3F)oc2c1	4	-6
Cc1cc(C)c(NS(=O)(=O)c2ccc(NC(=O)c3ccccc3Br)cc2)c(C)c1	-32	1
CC(=O)c1c(C(C)=O)c(C)n(Cc2ccc(Cl)cc2)c1C	-11	53*
Oc1c(Cl)cc(Cl)cc1C=NNC(=S)NC1CC2CCC1C2 (stereo not drawn)	-6	.
CCOC(=O)N1CCc2nn(CC(=O)Nc3ccccc3C(C)C)c(=O)cc2C1	-4	3
CCCc1nn(-c2ccc(Cl)c(Cl)c2)c(CC)c1C(=O)N1CCOCC1	-5	67*
O=C(NCc1cccs1)Nc1nc(-c2ccccn2)cs1	-7	100*
CCOc1ccc(C=Nc2ccc(S(=O)(=O)Nc3ccccn3)cc2)cc1OCC	6	-1
Cc1ccc(N2CC(C(=O)Nc3ccc(Cl)cc3Cl)CC2=O)cc1 (stereo not drawn)	-5	-5
